Results: PubChem BioAssay (NCI)
About 79,000 compounds went through this panel and 15% of them were active in at least one assay; those are over-represented in the sample as a whole. Calls of active or inactive are those of the source. No stated cut-off is given here; in the data, active means growth inhibition above about 70%; inactive means the rest. Where a SMILES comes first, the peptide text is derived from it. Bridges are numbered along the chain shown (N, C = ends). [ ]: non-standard residue; d: D form. The star is where a group is joined. ξ: configuration not given here. PhAc = O=C(Cc1ccccc1)*; ξP = O=C(O)C1CCCN1

What was measured:
[1] = NCI Yeast Anticancer Drug Screen. Data for the rad50 strain (AID 155);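 further: 0% = growth of vehicle-only cultures of the same strain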; conditions: S. cerevisiae rad50 strain growth inhibition; at 50.0 µM; active compounds read high
Method in brief: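 Cells are treated with compound, grown, and their growth is then scored against vehicle-only cultures of the same repair-deficient yeast strain.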

[2] = NCI Yeast Anticancer Drug Screen. Data for the mec2-1 strain (AID 157); conditions: S. cerevisiae mec2-1 strain, at 50.0 µM, active compounds read high
Method in brief: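 Compounds were applied to mec2-1 yeast cells. Their growth was then compared with that of vehicle-treated cultures to give growth inhibition.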

[3] = NCI Yeast Anticancer Drug Screen. Data for the sgs1 mgt1 strain (AID 161);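 further: 0% = growth of cultures given vehicle only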; conditions: S. cerevisiae sgs1 mgt1 strain, at 50.0 µM, active compounds read high
Method in brief: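 This yeast growth screen uses a strain with defined DNA-repair lesions; compound-treated growth is compared with vehicle-treated growth.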

[4] = NCI Yeast Anticancer Drug Screen. Data for the cln2 rad14 strain (AID 165);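 further: 0% = growth equal to vehicle treated cultures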; conditions: S. cerevisiae cln2 rad14 strain, at 50.0 µM, active compounds read high
Method in brief: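 Strain: cln2 rad14 yeast, altered in cell cycle control and DNA damage repair. Read-out: growth inhibition vs vehicle.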

[5] = NCI Yeast Anticancer Drug Screen. Data for the bub3 strain (AID 167); conditions: S. cerevisiae bub3 mutant strain, at 50.0 µM, active compounds read high
Method in brief: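 Part of a panel of yeast mutants defective in DNA damage repair or cell cycle regulation. Each strain is grown with compound, and inhibition is calculated relative to solvent-treated cultures.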

[6] = NCI Yeast Anticancer Drug Screen. Data for the mlh1 rad18 strain (AID 175); conditions: S. cerevisiae mlh1 rad18 strain growth inhibition; at 50.0 µM; active compounds read high
Method in brief: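 A repair-deficient yeast strain is exposed to test compound, and growth is scored relative to vehicle-treated controls.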

Measured: growth inhibition

O=C(Nc1ccc(Cl)cc1)Nc1nnc(-c2cc([N+](=O)[O-])cc([N+](=O)[O-])c2)o1
inactive: [1] -2.1% | [2] 20.8% | [3] 28.8% | [4] -13.3% | [5] -32.6% | [6] -2.25%

CC(=O)Oc1cccc(/C=C/C(=O)O)c1
inactive: [1] 19% | [2] 29.3% | [3] 22.9% | [4] 3.75% | [5] 39.6% | [6] 18.9%

Cc1cccc2c1Oc1ccccc1C2NC(=O)OCCc1ccccc1 (stereo unspecified)
inactive: [1] -14.3% | [2] -8.25% | [3] -7.25% | [4] -9.15% | [5] -8.05% | [6] 1.25%

N#CCCCCCCC(N)=O
inactive: [1] 4.4% | [2] -0.9% | [3] 6.4% | [4] -1.25% | [5] -5.6% | [6] -16.2%

CCCC[N+](C)(C)CC[N+](C)(C)CCCC
inactive: [1] 4.25% | [2] -14.9% | [3] -10% | [4] -36.3% | [5] -1.4% | [6] -16.2%

O=C1C=C(NCCCCC2CCCCC2)c2ccccc2C1=O
inactive: [1] 11.8% | [2] -3.25% | [3] 0.15% | [4] 11.2% | [5] -9.3% | [6] -4.6%

CN(C)C(=N)N
inactive: [1] -28.9% | [2] 6.3% | [3] -27.4% | [4] -21.6% | [5] -0.7% | [6] -18.4%

NCCCCCC(=O)O
inactive: [1] -37.5% | [2] -25.4% | [3] -17.6% | [4] 8.2% | [5] -22% | [6] -8.4%

COc1ccc(S(=O)(=O)Oc2ccc(Cl)cc2)cc1
inactive: [1] -2.35% | [2] 11.6% | [3] 18.1% | [4] -234% | [5] 42.5% | [6] 9.05%

C/C(CC(=O)NC1=CC=C(NC(=O)C/C(C)=N\Nc2ccccc2)CC1)=N/Nc1ccccc1
inactive: [1] 8.65% | [2] 12% | [3] -18.8% | [4] -9.35% | [5] -0.1% | [6] 13.7%

CC1(C=O)CCCC2(C)[C@@H]1CCC13CC(CO)C(CC[C@H]12)C3 (stereo partly specified)
inactive: [1] 19.4% | [2] 5.7% | [3] 10.8% | [4] 16.6% | [5] 14.1% | [6] 18.6%

ClC(Cl)(Cl)C1CCC2CCCC21 (stereo unspecified)
inactive: [1] 4.15% | [2] -24.1% | [3] -3.45% | [4] 6.1% | [5] -9.1% | [6] -0.8%

Clc1ccc2c(c1)N(C1CCCN(Cc3ccccc3)C1)c1ccccc1S2 (stereo unspecified)
inactive: [1] 45.5% | [2] 7.65% | [3] 35.1% | [4] 25.8% | [5] 43.7% | [6] 47%

CC(C)CC(NC(=O)C(C)NC(=O)C(NC(=O)OCc1ccccc1)C(C)O)C(=O)NC(CC(C)C)C(=O)NCC(=O)NN (stereo unspecified)
inactive: [1] 12.1% | [2] 1.9% | [3] 0.05% | [4] -0.3% | [5] -5.1% | [6] -15.6%

O=C(Nc1ccc2c(O)c(N=Nc3ccc(N=Nc4ccc(S(=O)(=O)O)cc4)cc3)c(S(=O)(=O)O)cc2c1)c1ccccc1
inactive: [1] 18.9% | [2] -5.8% | [3] 2.9% | [4] -9.1% | [5] 8.8% | [6] 14.7%

NC(=O)C(Cc1ccccc1)c1ccccc1 (stereo unspecified)
inactive: [1] -12.2% | [2] -15.2% | [3] -7.55% | [4] -23% | [5] -16.6% | [6] 18.4%

CC(C)=NOC(C)C(=O)O (stereo unspecified)
inactive: [1] -11.9% | [2] 18.2% | [3] -24.4% | [4] 10.2% | [5] -0.9% | [6] -3.15%

Cc1ccc2cccc([N+](=O)[O-])c2n1
inactive: [1] 15.8% | [2] -23.5% | [3] 3.75% | [4] 27.4% | [5] 1.2% | [6] 14.3%

O=C(Nc1ccc(Cl)c(Cl)c1)C(Cl)Cl
inactive: [1] 23.5% | [2] 15.1% | [3] 50.5% | [4] 30.2% | [5] 39.1% | [6] 10.3%

CCOC(=O)Nc1ccc([N+](=O)[O-])cc1[N+](=O)[O-]
inactive: [1] 15.9% | [2] -0.45% | [3] 16.2% | [4] 14.8% | [5] 8.6% | [6] 13.2%

Cc1c(C(N)=O)c(-c2ccccc2)c(-c2ccccc2)n1Nc1ccccc1
inactive: [1] 16.9% | [2] -2.65% | [3] 13.7% | [4] 11.9% | [5] -5.05% | [6] 23.7%

C=CS(=O)(=O)CCOc1ccc(Cl)cc1Cl
active: [1] 98.8% | [2] 99.2% | [3] 99.7% | [4] 97.8% | [5] 98.4% | [6] 98.9%

COc1ccc(-c2cc(C(O)C3CCCCN3)c3ccccc3n2)cc1 (stereo unspecified)
inactive: [1] 4.15% | [2] -42% | [3] -20.9% | [4] 11.7% | [5] -31.1% | [6] -10.1%

NNC(=O)CC(=O)N(C(=O)/C=C/c1ccccc1)c1ccc(Cl)cc1
inactive: [1] -11.9% | [2] -16.9% | [3] 15.1% | [4] 24% | [5] -14.5% | [6] 19.4%

O=C(NCc1ccccc1)NC(c1ccccc1)(c1ccccc1)c1ccccc1
inactive: [1] 28.9% | [2] 14.2% | [3] 34.6% | [4] 11.8% | [5] -4.25% | [6] 30.9%

CCCCCCCC/C=C/CCCCCCCC(=O)NN(C)C
inactive: [1] -1.4% | [2] -7.6% | [3] -0.5% | [4] -59.2% | [5] -3.95% | [6] -11.3%

O=C1CC2CCC(C1)S2
inactive: [1] -18.1% | [2] -28.6% | [3] -15.4% | [4] 16.1% | [5] -2.95% | [6] -33%

O=C1OCC(c2ccccc2)(c2ccccc2)C(=O)N1O
inactive: [1] 18.4% | [2] -2.1% | [3] 3.95% | [4] 13.2% | [5] 5.65% | [6] 16.5%

CC1(C)C2CCC1(C)C(OC(=O)C1OC(O)C(O)C(O)C1O)C2 (stereo unspecified)
inactive: [1] -1.3% | [2] 24.9% | [3] 12.8% | [4] -2.75% | [5] 27.6% | [6] 28.9%

COC(=O)C(=O)C(/C=N/C(=S)Nc1ccc(S(=O)(=O)Nc2nccs2)cc1)=C(\O)c1c(C)[nH]c2ccccc12
inactive: [1] 39.1% | [2] 23.8% | [3] 35% | [4] 5.2% | [5] 35.9% | [6] 29.8%

COc1ccc(NC(=O)C(=O)NNC(=O)c2sc(NNC(C)=O)nc2C)c([N+](=O)[O-])c1
inactive: [1] 27.3% | [2] -10.7% | [3] 39.2% | [4] 8.4% | [5] 20.6% | [6] 5.3%

OC(CCl)(CCl)CCl
inactive: [1] 9.5% | [2] -11.9% | [3] -9.7% | [4] -16.5% | [5] -2.05% | [6] 18.8%

O=C(Cc1ccccc1)N[C@@H]1COC(=O)C2CCCN2C(=O)[C@@H]2CCCN2C1=O (stereo partly specified) (PhAc-[dS]-Pro-[ξP]; ester 1-C)
inactive: [1] -11.6% | [2] -1.7% | [3] 4.25% | [4] 27.4% | [5] 12.3% | [6] 0.65%

CCCCN(CCCC)C(=O)/C=C\C(=O)O
inactive: [1] -6.6% | [2] 1% | [3] -0.2% | [4] 28.1% | [5] -1.2% | [6] 4.9%

C/C(C(=O)O)=C(\C)c1ccccc1
inactive: [1] -0.7% | [2] -0.75% | [3] -0.9% | [4] -15.6% | [5] 2.1% | [6] 5.2%

O=C(Cc1ccccc1)Nc1ccc(Br)cc1
inactive: [1] 6.15% | [2] 15.8% | [3] 15.5% | [4] -16.1% | [5] 13.7% | [6] 8.55%

COC(=O)c1cccc2c1-c1ccccc1C2=O
inactive: [1] 9.25% | [2] 11.9% | [3] -18.4% | [4] 5% | [5] 14% | [6] 11.6%

CCCCNC(=O)C(C)S(=O)(=O)c1ccc(C)cc1 (stereo unspecified)
inactive: [1] 6.6% | [2] 16.4% | [3] -17.3% | [4] -21.7% | [5] -2% | [6] 11.8%

Cc1cccc(/C=C/c2csnn2)n1
inactive: [1] -25.1% | [2] -6.75% | [3] -8.4% | [4] 14.6% | [5] -6.05% | [6] -15.2%

C/C(NN(C)C)=C(\C#N)C(=O)/C=C/c1cccs1
inactive: [1] 25.2% | [2] 1.75% | [3] 38.5% | [4] 25.9% | [5] 18.1% | [6] 18.8%

C/C(CC(C)C)=N/NC(N)=S
inactive: [1] 14.9% | [2] 0.7% | [3] 1.35% | [4] -23.1% | [5] 32.6% | [6] 30.4%
